From PubChem
Rab9 prom act = Rab9 promoter activation; Huh7 Rab9 promoter-luciferase reporter, luminescence, 24 h; Potency, µM (titrated, usually from 9.22 µM), usual class: activators; 320,000 tested, 2.8% active; AID 485297; further: nearly all actives have a fitted effect of over 60% in size
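Luminescence from Amplite-detected luciferase (10 minutes, ambient) reports Rab9 promoter activation. Before that, stable Rab9-luciferase Huh7 cells (1500/well, reduced-serum OP-MEM I plus 10% FBS) were exposed to compound for 24 hours at 37C.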
FLuc modulator = counter-screen for miR-21 project: firefly luciferase inhibitors or activators; P08659; purified FLuc, Km substrates, luminescence inhibition; Potency, µM (doses to about 57.5 µM), usual class: inhibitors; 360,000 tested, 6.9% active; AID 588342; further: nearly all actives have a fitted effect of over 55% in size
Target sequence (P08659 whole entry, looked up): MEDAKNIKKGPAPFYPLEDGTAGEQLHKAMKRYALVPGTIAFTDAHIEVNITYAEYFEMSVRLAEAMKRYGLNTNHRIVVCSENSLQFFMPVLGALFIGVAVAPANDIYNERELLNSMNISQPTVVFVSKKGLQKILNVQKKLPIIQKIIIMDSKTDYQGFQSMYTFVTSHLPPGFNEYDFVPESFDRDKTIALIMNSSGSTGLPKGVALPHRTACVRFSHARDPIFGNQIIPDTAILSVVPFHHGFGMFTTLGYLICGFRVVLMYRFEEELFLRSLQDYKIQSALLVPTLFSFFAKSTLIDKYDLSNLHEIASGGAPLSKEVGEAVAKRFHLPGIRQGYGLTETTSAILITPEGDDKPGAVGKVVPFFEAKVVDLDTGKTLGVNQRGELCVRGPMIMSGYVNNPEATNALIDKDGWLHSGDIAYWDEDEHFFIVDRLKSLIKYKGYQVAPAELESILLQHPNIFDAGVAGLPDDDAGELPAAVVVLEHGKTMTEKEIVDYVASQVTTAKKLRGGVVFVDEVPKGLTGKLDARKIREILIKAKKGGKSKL
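Purified P. pyralis luciferase, 10 nM final, with Km-level 10 uM D-luciferin and 10 uM ATP in 50 mM Tris acetate pH 7.5, 10 mM Mg acetate, 0.01% Tween-20, 0.05% BSA; 6-point qHTS titration about 60 µM downward; luminescence read.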
NPC1 prom act = NPC1 promoter activation; Huh7 NPC1 promoter luciferase reporter, 24 h; Potency, µM (doses to about 9.22 µM), actives largely listed as activators; 320,000 tested, 2.4% active; further: nearly all actives have a fitted effect of over 60% in size
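Luminescence from an NPC1 promoter-driven luciferase reporter in stably transfected Huh7 cells was measured after 24 h compound treatment at 37 °C, followed by 10 min ambient incubation with luciferase detection reagent.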
SMN2 splice enh = increases expression of the SMN2 splice variant; HEK293 SMN2-luciferase splicing reporter, luminescence, 30-36 h; Potency, µM (doses to about 46.1 µM), most hits filed as activators; 210,000 tested, 2.8% active; further: nearly all actives have a fitted effect of over 55% in size
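HEK293 cells carry an SMN2 […]–luciferase reporter in which exon 7 inclusion puts luciferase in frame. Cells were plated 10-12 h before compound addition, then incubated 30-36 h at 37C. ONE-Glo luminescence was read; sodium butyrate at 4.5 mM final served as control.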
ELG1 genotoxic = genotoxicity induction in ELG1-luciferase HEK293T cells; HEK293T ELG1-luciferase reporter, luminescence, 16 h; Potency, µM (top dose mostly 46 µM), usual class: activators; 330,000 tested, 1.3% active; further: nearly all actives have a fitted effect of over 60% in size
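Screening used a luciferase reporter fused to human ELG1 in HEK293T cells. Luminescence was read on a CCD plate imager after 16 hr exposure and 30 min ONE-Glo incubation.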
Hits are given with their value; – = inactive; ? = inconclusive; · = no result shown; ! = not confirmed by another sample; [ ] = another dose, or the depositor's remark. Shown are actives, neighbours in structure and some others; about 7.5% of the full set was active somewhere. The call rests on the fitted dose curve; in most records, active means well fitted curve in the direction sought with a large enough effect; inconclusive means small, poorly fitted or top-dose-only effect, or another doubt; inactive means no such curve, though single readings can be large; an effect the other way counts as inactive or inconclusive.

SMILES	Rab9 prom act	FLuc modulator	NPC1 prom act	SMN2 splice enh	ELG1 genotoxic
CC(C)c1ccc(/C=C/c2ccc(=O)n(C)n2)cc1	1.78µM	4.78µM	2.24µM	11.2µM	10.3µM
Cc1cccc(-c2cc3nc4c(c(NCc5ccco5)n3n2)CCCC4)c1	3.16µM	10.7µM	?	–	–
c1coc(-c2nc3nc4ccccc4nc3n2-c2ccc3c(c2)OCCO3)c1	–	3.79µM	–	–	–
Cc1ccc(NC(=O)CN2C(=O)c3ccccc3Sc3ccc(C(=O)N4CCOCC4)cc32)cc1F	·	–	·	·	·
O=C(O)c1cccc2c1-c1ccccc1/C2=N\Nc1ccccc1	?	10.7µM	3.16µM	·	–
CC1CCCN(C(=O)C2CCN(S(=O)(=O)c3ccccc3)CC2)C1 (stereo unspecified)	·	·	·	·	–
CC(C)c1ccc(-c2noc(SCC(=O)N3CCN(c4ccc(F)cc4)CC3)n2)cc1	·	–	·	·	·
Cc1ccc(C(=O)NCC(=O)NC2CCCC2)cc1	–	–	–	–	–
COc1ccc(-c2cc(C(=O)O)c(C)o2)cc1OC	0.32µM	1.7µM	?	0.63µM	?
O=C1/C(=C/c2ccc([N+](=O)[O-])cc2)CCc2ccccc21	?	0.15µM	–	·	7.3µM
CCc1noc(C)c1C(=O)N(CC)CC(=O)NCc1ccc(Cl)cc1	–	–	–	·	–
O=C(CSc1ccc(-c2ccccc2)nn1)c1ccccc1	?	17µM	?	?	?
Cc1ccc2nc(NC(=O)CSCC(=O)Nc3cc(C)on3)sc2c1	2.5µM	?	?	·	?
COc1cccc(NC(=O)NC(=O)c2c(C)cc(Cl)nc2Cl)c1	–	–	–	·	–
CC(C)C(=O)Nc1nc(-c2ccccc2)ns1	2.82µM	15.1µM	3.55µM	2.24µM	?
Cc1ccc(NC(=O)C2CCCN(c3ncnc4c3nc3n4CCCCC3)C2)cc1F (stereo unspecified)	·	–	·	·	·
CN(C(=O)C1CCC1C(=O)O)c1nc(-c2ccc(Cl)s2)cs1 (stereo unspecified)	–	?	–	·	–
CC(NS(=O)(=O)c1cccc(Cl)c1)C(=O)Nc1ccc(-c2nc3ccccc3s2)cc1 (stereo unspecified)	2.82µM	16.9µM	?	20µM	?
COc1cc(Cl)c(NC(=O)CCS(=O)(=O)c2cc3c(cc2Cl)NC(=O)CO3)c(OC)c1	·	–	·	·	·
COC(=O)c1cn[nH]c1NC(=S)Nc1ccc(C)cc1Cl	0.56µM	0.38µM	0.4µM	–	0.58µM
COc1cc(OC)c(C(=O)O/N=C(\N)c2cccc(C)c2)cc1OC	–[1.84 µM]	?	–	·	–
COc1ccc(-c2cc3nc4n(c(=O)c3s2)CCC4)cc1	0.5µM	0.6µM	0.45µM	0.63µM	0.13µM
Cn1cccc1CNC(=O)Nc1ccc(Cl)cc1	3.5µM	13µM	?	?	?
CC(=O)c1c(C)[nH]c(C(=O)COC(=O)CCCOc2ccccc2)c1C	–	–	–	–	–
Cc1ccc2c(c1)N(CCC(=O)NC1CCCCC1)C(=O)CO2	–	–	–	·	–
SMILES	Rab9 prom act	FLuc modulator	NPC1 prom act	SMN2 splice enh	ELG1 genotoxic
O=S(=O)(Nc1nc2c(s1)CCCC2)c1ccc2ccccc2c1	–	–	–	–	–
Cc1ccc2ccccc2c1NC(=O)c1ccco1	–	–	–	·	–
COC(=O)Cn1cc(/C=C/c2cc[n+](C)cc2)c2ccccc21	–	–	–	·	–
O=C(O)CCSc1nnc(-c2ccc3c(c2)OCO3)o1	–	13.5µM	–	–	–
O=S1(=O)CCOC[C@H](c2ccccc2)N1Cc1ccccc1	–	–	–	·	–
CCOC(=O)C1CCN(C(=O)CCc2nnc3ccc(N4CCC(C)CC4)nn23)CC1	–	–	–	·	–
C/C(=N/NC(=O)c1ccc(Br)o1)c1ccncc1	–	?	–	–	–
COc1ccc(COC(=O)c2ccc3c(=O)n4c(nc3c2)CCC4)cc1F	–	–	–	·	–
O=C(Nc1cccc(Cn2cccn2)c1)c1cc2c(s1)CCCC2	0.35µM	?	0.11µM	?	?
Cn1cnnc1SCc1ccc(C(=O)N/N=C/c2cccs2)cc1	–	17µM	–	?	–
Nc1ccc2oc(-c3ccccn3)nc2c1	?	19µM	?	2.82µM	?
CC(C)(C)c1ccc(C(=O)O)c(C(=O)c2ccccc2)c1	–	–	–	·	–
Cc1ccc(Nc2nc(CSc3nnc(-c4ccccc4)n3C)cs2)cc1	?	1.2µM	?	?	?
COC(=O)c1ccccc1NC(=O)c1ccc2c(Cl)c3c(nc2c1)CCCC3	·	12µM	·	–	·
Cc1sc2c(c1C)CN(CCN1CCOCC1)CN2C(=O)c1ccccc1	?	?	–	–	–
Cc1ccc(Nc2nc(-c3ccc(O)c(O)c3)cs2)nc1	–	3.01µM	–	·	?
Cc1ccc(O)c(NC(=O)c2noc3c2CCCCC3)c1	?	4.8µM	2.8µM	4µM!	?
O=C(NC(=S)NCc1cccnc1)c1cc(Br)ccc1Cl	–	–	–	·	–
Fc1ccc(-n2nnc(-c3cccnc3)n2)cc1	3.16µM	15.1µM	?	·	?
COc1ccc(-c2cc(C(=O)Nc3nc4c(C)cccc4s3)c3ccccc3n2)cc1OC	–	11µM	–	–	–
Cc1cc(C)c(-c2csc(NC(=O)/C=C/c3cccs3)n2)c(C)c1	–	–	–	–	–
Cc1ccc(O)c(NC(=S)NC(=O)c2ccccc2Cl)c1	–	17µM	–	?	–
COc1ccc(C(=O)Nc2ccccc2C(=O)N/N=C/c2ccco2)cc1	?	0.477µM	–	·	?
COc1ccc(Oc2ncc3nc(-c4ccc(OC)cc4)c(=O)n(CCC#N)c3n2)cc1	·	·	·	–	·
O=C(N/N=C/c1ccc(OCc2ccc(F)cc2)cc1)c1ccccc1	–	–	–	–	–
SMILES	Rab9 prom act	FLuc modulator	NPC1 prom act	SMN2 splice enh	ELG1 genotoxic
O=C(Nc1ccc(Cl)cn1)c1ccc(Oc2ccccc2)cc1	2.2µM	3.4µM	1.3µM	·	?
COc1ccc(C(=O)Nc2ccc(OCc3cc(=O)n4ccsc4n3)cc2)cc1OC	·	–	·	–	·
CCc1ccc(S(=O)(=O)/N=C2\C=C(NS(=O)(=O)c3ccccc3)C(=O)c3ccccc32)cc1	–	15.1µM	–	·	?
C/C(C[n+]1ccccc1)=N\N=C(N)N	·	·	·	–[9.22 µM]	·
O=C(Nc1ccc(Cl)c(Cl)c1)N1CCC(c2ccccc2)C1 (stereo unspecified)	·	1.69µM	·	·	·
CCc1ccc(Oc2cc(C)nc(N)n2)cc1	3.2µM	4.3µM	3.2µM	10µM	?
CC(=O)c1cccc(NC(=O)C(=O)c2cn(CC(=O)N3CCCCC3)c3ccccc23)c1	–	8.49µM	–	–	–
CCCSc1ncnc2c1c(-c1ccccc1)cn2-c1ccccc1OC	·	–	·	–	·
